“And” between values parts separate entries of the source, which are not always exact repeats. Equal values may be shown once. The whole screen tested about 16,000 compounds, of which about 2,600 (16%) were called active. About 20% were inconclusive and are not listed. Not all results are given here. Values without a mark were called inactive. Calls follow the shape of the dose curve; as a rule, active = well fitted curve in the direction sought with a large enough effect; inconclusive = small, poorly fitted or top-dose-only effect, or effect the other way; inactive = no such curve, though single readings can be large or run the other way. Square brackets hold non-standard residues; d marks the D form. Peptide text beside a SMILES is read from it.
Each compound was assayed against Cytochrome P450 2D6 (Homo sapiens) (UniProt P10635) (assay: Cytochrome panel assay with activity outcomes). Details: recombinant CYP, pro-luciferin dealkylation, luminescence, p450-cyp2d6; series mostly up to 57.1 µM; activity, negative = inhibition: at the top concentration.
Sequence of Cytochrome P450 2D6 (Homo sapiens) (P10635 whole entry, looked up): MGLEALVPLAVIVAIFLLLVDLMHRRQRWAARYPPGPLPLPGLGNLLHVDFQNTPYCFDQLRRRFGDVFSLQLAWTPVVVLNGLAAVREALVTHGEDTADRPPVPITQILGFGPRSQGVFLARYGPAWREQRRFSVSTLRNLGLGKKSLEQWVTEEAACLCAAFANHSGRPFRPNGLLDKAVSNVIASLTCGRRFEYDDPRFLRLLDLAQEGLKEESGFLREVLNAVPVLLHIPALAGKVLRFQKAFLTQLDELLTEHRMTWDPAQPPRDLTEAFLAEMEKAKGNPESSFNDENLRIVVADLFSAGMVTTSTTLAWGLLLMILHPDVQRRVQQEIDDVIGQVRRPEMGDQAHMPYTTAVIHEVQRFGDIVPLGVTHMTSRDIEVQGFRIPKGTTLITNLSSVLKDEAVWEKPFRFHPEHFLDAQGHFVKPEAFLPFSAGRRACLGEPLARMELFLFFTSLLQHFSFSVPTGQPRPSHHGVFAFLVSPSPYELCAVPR
% is scaled to controls: 0 for no effect and ±100 for the full control effect.

SMILES | activity, negative = inhibition | AC50
Cc1noc(C)c1C(=O)N1CCC2(CCN(Cc3ccccc3)CC2)CC1 | -1.81% | –
CC(C)(C)N1C(=O)[C@H]2[C@@H]3[C@H](O)C=CC(=O)[C@H]3CC[C@H]2C1=O | 7.58% [at 11.4 µM] | –
C[C@@H](c1ccccc1)N1C(=O)[C@H]2[C@H]3[C@H](O)[C@H](O)C/C(=N/OC[C@@H](O)COCc4ccco4)[C@@H]3CC[C@@H]2C1=O | 3.23% [at 11.4 µM] | –
CCCc1cc2c(n1CCc1ccc(Cl)cc1)C(C)C1CN(C(=O)c3ccccc3)C(C)(C(=O)OC)C21 (centres undefined) | – | 5010 nM (active)
O=S(=O)(c1ccccc1)N1CCC2(CCCN(C(c3ccccc3)c3ccccc3)C2)CC1 | – | 501 nM (active)
CC(C)=CCC/C(C)=C/CO/N=C1/C[C@@H](O)[C@@H](O)[C@@H]2[C@@H]3C(=O)N(C(C)(C)C)C(=O)[C@H]3CC[C@@H]12 | 6.78% [at 11.4 µM] | –
C/C(=N\NC(=O)c1ccc(Cl)cc1)c1ccc(Br)s1 | -11.7% | –
CCOC(=O)/C(C#N)=C\N(C)C | 0.62% | –
CCc1cc2c(nc1CC)CCN(CC/C(C)=N/O[C@@H]1O[C@H](COC(C)=O)[C@H](OC(C)=O)[C@H](OC(C)=O)[C@H]1OC(C)=O)C2 | – | 3980 nM (active)
CCN(CC)[C@@H](C)CN1c2ccccc2Sc2ccccc21 | – | 158 nM (active)
COc1cc(Br)c(C(C)NC(=O)c2cccc(Br)c2)cc1OC (centres undefined) | -16.8% | –
Cc1ccc(-c2nnc(N(C)C(=O)c3cccnc3)s2)cc1 | -8.87% | –
O=C(CCCc1ccccn1)c1ccccc1 | -16.5% [at 11.4 µM] | –
COc1cccc(Nc2ncc3nc(-c4cccs4)c(=O)n(CCC#N)c3n2)c1 | -4.4% | –
CC(=O)Nc1ccc([N+](=O)[O-])cn1 | 21.1% | –
CCOC(=O)CCN1C(=O)[C@H]2[C@H]3[C@H](O)[C@H](O)C/C(=N/OC/C=C(\C)CCC=C(C)C)[C@@H]3CC[C@@H]2C1=O | 0.883% [at 11.4 µM] | –
O=C(Nc1cccc2nsnc12)c1ccc(-c2cccc(Cl)c2)o1 | – | inactive
N#Cc1nc(COc2ccccc2Cl)oc1NCc1ccco1 | – | 2820 nM (active)
COc1ccc(C(=O)/C=C(/C)N(C)C)cc1 | – | inactive
O=c1n(-c2ccccc2)c(=O)n2n1CC[C@H]1/C(=N\OC[C@@H](O)COCc3ccco3)[C@H]3O[C@@H]3[C@@H](O)[C@@H]12 | 0.6% [at 11.4 µM] and 20% [at 11.4 µM] | –
O=C(c1ccc(F)cc1)C1CCN(CCCCc2ccccc2)CC1 | – | 12.6 nM (active)

SMILES | activity, negative = inhibition | AC50
Cn1cc[nH]c1=S | 6.67% [at 25.6 µM] | –
CC[n+]1c(P(=O)([O-])c2ccccc2)[nH]c2ccccc21 | -7.96% | –
CCOc1c2ccc(C(=O)NCc3ccccc3OC)cc2nn1CC | -13.2% | –
COc1ccc(Oc2ncc3nc(CCc4ccccc4)c(=O)n(C)c3n2)cc1 | – | inactive
O=C1C=C(NCCc2cc(Br)c(O)c(Br)c2)C(=O)c2ncccc21 | – | 1580 nM (active)
CN(C)CCCN1c2ccccc2Sc2ccc3ccccc3c21 | – | 1260 nM (active)
O=C1C[C@@H](O)[C@@H](O)[C@H]2[C@@H]3C(=O)N(C4CCCCC4)C(=O)[C@@H]3CC[C@H]12 | 9.04% [at 11.4 µM] and 6.81% [at 11.4 µM] and 7.19% [at 11.4 µM] | –
Cc1cc(NCc2ccccn2)ccc1Br | -27.7% | –
O=C(NC1CCCCC1)c1ccc(COCC(F)(F)F)o1 | -12.2% | –
CSc1nc2ccc3nc(NC(=O)c4cccs4)sc3c2s1 | -24.7% | –
N[C@H](CO)C(=O)NCC(=O)O (H-[dS]-Gly-OH) | -2.94% [at 11.4 µM] | –
Cc1cc(C)cc(C(=N)c2ccccc2Cc2cccc3ccccc23)c1 | 5.99% [at 11.4 µM] | –
O=C(N/N=C/c1ccc(OCc2ccccc2)cc1)c1cccs1 | -1.86% | –
CCOc1ccc(-c2nn(-c3ccccc3)cc2/C=C(\C#N)S(=O)(=O)c2ccccc2)cc1C | 6.66% | –
CC(=O)n1nc(-c2ccco2)nc1N | – | inactive
O=C(O)CCC(=O)c1ccc(Cl)cc1 | 11.7% [at 11.4 µM] | –
CCOC(=O)c1c(C)oc2c1c(C=NC1CCS(=O)(=O)C1)c(O)c1ccccc12 (centres undefined) | 16% | –
Cc1cccc(OCCn2c(-c3ccco3)nc3ccccc32)c1 | – | 5010 nM (active)
CCOc1nc(NCCc2ccc(OC)c(OC)c2)nc(NC(C)(C)CO)n1 | -10.7% | –
NS(=O)(=O)c1cc(C(=O)O)c(O)c2ccccc12 | 0.979% [at 11.4 µM] | –
O=C(O)COc1c(Cl)cc(Cl)c2cccnc12 | 2.9% [at 11.4 µM] | –

SMILES | activity, negative = inhibition | AC50
O=C(COc1ccccc1Cl)Nc1cc(Cl)ccc1Oc1ccccc1 | -7.9% | –
NCCSCCC(=O)O | -2.86% [at 11.4 µM] | –
COc1cc(/C=C2/C(=N)N3C=CSC3=NC2=O)ccc1OCCCOc1c(C)cccc1C | -27.4% | –
CN(C)c1ncc2nc(-c3cc(F)cc(F)c3)c(=O)n(C[C@H]3CCCO3)c2n1 | -0.128% | –
OC(COCC1COc2ccccc2O1)CN1CCc2ccccc2C1 (centres undefined) | – | 447 nM (active)
COc1ccc(-n2nc3cc(C)c(NC(=S)NC(=O)c4ccccc4C)cc3n2)cc1 | 6.83% | –
COc1c(Cl)cc(Cl)cc1CNCCNCCO | – | 15800 nM (active)
N#Cc1ccccc1/C=N/Nc1nc(-c2ccccc2)c2cc(Cl)ccc2n1 | – | 178 nM (active)
CN1CCCC2(CCN(C(=O)c3cc(C(F)(F)F)cc(C(F)(F)F)c3)CC2)C1 | -5.92% | –
COc1cccc(NC(=O)c2oc3ccccc3c2NC(C)=O)c1 | -15.6% | –
C[C@@H](C(=O)Nc1ccc2ccccc2c1)[C@H]1C[C@]1(C)[C@H](NS(=O)(=O)c1ccc(-c2ccccc2)cc1)c1ccccc1 | – | 2000 nM (active)
Cc1ccc(OCC(=O)Nc2ccccc2N2CCOCC2)c(C)c1 | -28.3% | –
CN(C)C(=O)c1ccc(-c2nc(Nc3ccncc3)c3ccccc3n2)cc1 | -6.54% | –
CN(CCCNC(=O)c1cccn2c(=O)c3ccccc3nc12)Cc1ccccc1 | – | 2240 nM (active)
Cc1ccc(N=Nc2c(O)ccc3cc(S(=O)(=O)O)ccc23)cc1 | 4.81% [at 11.4 µM] | –
CC(=O)Nc1ccc(NC(=O)C/C(C)=N/NC(=O)C(=O)N2CCCC2)cc1 | 7.24% | –
CCCc1nnc(NC(=O)Cn2cnc3ccccc3c2=O)s1 | 11.7% | –
COCC(=O)N1CCC2(CC1)CN(Cc1cc(C(F)(F)F)cc(C(F)(F)F)c1)C2 | -9.81% | –
O=C(Nc1cccc2ncccc12)c1cccc(F)c1 | -5.82% | –
C=CCC(C(=O)OC)(C(=O)OC)c1ccc([N+](=O)[O-])cn1 | -11.8% | –
O=C1[C@H]2[C@H]3[C@H](O)[C@H](O)C/C(=N/OC[C@@H](O)COCc4ccco4)[C@@H]3CC[C@@H]2C(=O)N1C1CCCCC1 | 7.51% [at 11.4 µM] | –

SMILES | activity, negative = inhibition | AC50
Cc1ccc(C)c(S(=O)(=O)NC(C)C(=O)Nc2ccc(-c3nc4ccccc4s3)cc2)c1 (centres undefined) | 12.2% | –
C=C1C=C(Br)C2(OCCCO2)[C@H]2OC12 (some centres undefined) | 3.88% [at 11.4 µM] | –
CC(=O)NN1C(=O)c2ccc(Oc3cccc([N+](=O)[O-])c3)cc2C1=O | -9.46% | –
CCOC(=O)COc1c(OC)cc(Cl)cc1C1Nc2ccccc2C(=O)N1c1cccc(C)c1 (centres undefined) | -3.19% | –
O=C1NC(=O)[C@@](Cc2ccccc2)(c2cccnc2)N1 | 1.34% [at 11.4 µM] | –
COc1ccc(C)cc1NC(=O)CSc1nnc(-c2ccc(OC)c(OC)c2)n1N | -12.9% | –
C=CCSc1ncccc1C(=O)NCc1ccc(C)cc1 | -19.5% | –
CCOc1ccc(CC(=O)C2C(=O)CCCC2=O)cc1OCC | -15.5% | –
Cc1ccc(CS(=O)(=O)CCC(=O)N2CCOCC2)cc1 | 7.49% | –
O=C(O)CCCCCNC(=O)c1ccccc1Br | 15.5% | –
O=C(O)[C@@H]1[C@H](C(=O)O)[C@H]2C(=O)C=C[C@H]1N2Cc1ccccc1 | 3.08% [at 11.4 µM] | –
COc1c(Cl)cc(Cl)cc1CNCCNCC(C)O (centres undefined) | – | 1780 nM (active)
CC(=O)[C@H](C(=N)C#N)C(=O)Nc1ccccc1 | 5.49% [at 11.4 µM] | –
O[C@@H]1[C@@H](OCc2ccccc2)OC[C@H](O)[C@@H]1O | 0.194% [at 11.4 µM] | –
Cc1nnc(SCC(=O)NCC2CCCCC2)n(N)c1=O | -11.6% | –
Oc1c(CN2CCCCC2)cc(Br)c2cccnc12 | – | 7940 nM (active)
Cc1nonc1NCn1nnc2ccccc21 | 8.37% | –
Cc1cc(NC(=O)C2C3C(=O)N(Cc4ccc(Cl)cc4)C(C(=O)NC(C)(C)C)C34C=CC2(C)O4)no1 (centres undefined) | 4.95% | –
COc1cc(CN2CCN(C(=O)CC(C)C)CC2)cc(OC)c1OC | -10.3% | –
CC1(C)Oc2ccc(NC(=O)c3ccco3)cc2O1 | -8.3% | –
C=C(C)[C@@H]1CC=C(C(=O)O)CC1 | -8.58% | –

Reference: PubChem BioAssay AID1851 (National Center for Advancing Translational Sciences (NCATS), 2009)
